Measured values: PubChem BioAssay
For part of these data: Results with a measured potency or affinity are listed apart. The list shows a part of the results. The source made the active and inactive calls.

What was measured:
[1] = biological target: Inward rectifier potassium channel 2 (Mus musculus) (UniProt P35561); experiment: inhibition of Kir2.1 inward rectifier potassium flux – cell-based, FluxOR thallium flux, duplicate, confirmation (AID 2032;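 active means Primary-screen hit whose thallium flux fell at least 3 control SD below untreated wells in both duplicates, with normal baseline fluorescence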); details: Kir2.1-expressing cells, FluxOR thallium flux fluorescence, at 10 µM; active compounds read low
[2] = parental HEK293 cell activity, no Kir2.1 – FluxOR thallium flux, duplicate, single concentration, counter-screen for Kir2.1 inhibitor project, confirmation (AID 2105;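 active means dye signal at least 3 control SD above or below untreated wells in both duplicates, raw fluorescence within 3, either direction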;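 on FluxOR signal as % of negative control (100 = no effect): percent is based on the flux ratio of peak minus minimum fluorescence over baseline F0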); details: parental HEK293 cells, FluxOR thallium flux fluorescence, at 10 µM; 0% = unstimulated blank wells
[3] = parental CHO-K1 cell activation, no KCNQ2 – FluxOR thallium flux, duplicate, counter-screen for KCNQ2 potentiator project, confirmation (AID 2282;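 active means signal rise of at least 3 SD above the untreated control mean, in both duplicate wells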;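 further: counter screen of KCNQ2 potentiator hits so any rise reflects channel-independent effects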); details: parental CHO-K1 cells, FluxOR thallium flux fluorescence; at 10 µM; active compounds read high; zero = vehicle mean+3SD, 100% = vehicle-minus-blank window
[4] = biological target: Potassium voltage-gated channel subfamily KQT member 1 (Homo sapiens) (UniProt P51787); experiment: KCNQ1 activation in stable CHO cells – cell-based, FluxOR thallium flux, selectivity assay for KCNQ2 potentiator project, confirmation (AID 2283;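 active means fluorescence ratio rise of at least 3 SD of vehicle wells above their mean, in both replicate wells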;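 further: 0% = vehicle mean plus 3 SD and 100% = vehicle minus unstimulated blank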); details: FluxOR thallium flux fluorescence, at 10 µM, active compounds read high, beyond 3SD, as % of vehicle-control signal
[5] = biological target: Potassium voltage-gated channel subfamily KQT member 2 (Rattus norvegicus) (UniProt O88943); experiment: KCNQ2 potassium channel activity enhancers – cell-based, CHO, FluxOR thallium flux, duplicate, confirmation (AID 2287;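 active means fluorescence ratio rising 3 SD or more over the vehicle control mean in both replicates, plus primary screen hit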;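 further: peak minus minimum thallium fluorescence divided by baseline after K/Tl stimulus; 0% = vehicle mean plus 3 SD and 100% = vehicle minus unstimulated blank difference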); details: CHO-KCNQ2 cells, FluxOR thallium flux fluorescence; at 10 µM; active compounds read high
[6] = biological target: Inward rectifier potassium channel 2 (Mus musculus) (UniProt P35561); experiment: PubChem AID 2345; details: HEK293 Kir2.1, FluxOR thallium flux fluorescence; at 10 µM; active compounds read high;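 further: 0% = vehicle mean plus 3 SD and 100% = vehicle minus no-stimulus blank window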
[7] = biological target: Potassium voltage-gated channel subfamily KQT member 2 (Rattus norvegicus) (UniProt O88943); experiment: W236L mutant KCNQ2 current enhancers – cell-based, rat KCNQ2 W236L, CHO, automated patch clamp, mechanism study for KCNQ2 potentiator project (AID 2558); details: at 25 µM
[8] = nonspecific flux increase, KCNQ1-free cells – parental CHO cells, counter-screen for KCNQ1 potentiator project (AID 493006;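 active means duplicate-averaged activation above buffer control mean plus 5 SD of those controls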;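 further: fluorescence ratio of max minus min over baseline after K+ and Tl+ depolarization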); details: parental CHO-K1 cells, FluxOR thallium flux, at 10 µM; active compounds read high
[9] = biological target: Potassium voltage-gated channel subfamily KQT member 1 (Homo sapiens) (UniProt P51787); experiment: enhancement of KCNQ1 channel thallium flux – FluxOR thallium flux, CHO cells, duplicates, confirmation (AID 493007;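 active means potentiation averaged over duplicate wells exceeding buffer-only control mean by more than 3 SD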;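 further: 0% = buffer-only wells and 100% = R-L3 activator control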); details: KCNQ1 cell line, FluxOR thallium flux fluorescence, at 10 µM; active compounds read high, % of reference activator effect, buffer zero
[10] = biological target: Potassium voltage-gated channel subfamily KQT member 2 (Rattus norvegicus) (UniProt O88943); experiment: KCNQ2 thallium flux enhancement – KCNQ2-CHO-K1 cells, selectivity assay for KCNQ1 potentiator project (AID 493009;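 active means mean duplicate potentiation above the buffer control mean plus 5 SD of buffer wells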;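 further: assay conditions were tuned for KCNQ1 rather than KCNQ2 modulators; signal is max minus min fluorescence divided by baseline after thallium stimulus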); details: FluxOR thallium flux fluorescence, at 10 µM; active compounds read high, scaled: buffer 0, activator control 100
[11] = biological target: Potassium voltage-gated channel subfamily KQT member 1 (Homo sapiens) (UniProt P51787); experiment: KCNQ1 activators by electrophysiology – IonWorks patch clamp, KCNQ1-CHO cells, orthogonal assay for KCNQ1 potentiator project, confirmation (AID 493184;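 active means current rise at least 3 SD above the untreated control mean in each of two repeat wells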;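 further: percent change of the same well's current before compound addition so 0% = no change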); details: automated patch clamp current, at 10 µM; active compounds read high
[12] = system: TRPC4 beta (transient receptor potential cation channel C4), mouse; experiment: TRPC4 cation channel opening, retest – cell-based, Fluo4 calcium, HEK293 TRPC4beta/mu-opioid, duplicates, 10 µM, confirmation (AID 2426;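 active means fluorescence ratio normalized to control raised more than 50% in primary screen plus both repeat runs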); details: Fluo4 calcium fluorescence, at 10 µM; active compounds read high
[13] = system: transient receptor potential cation channel C4 beta (TRPC4), mouse; experiment: TRPC4 cation channel opening, second retest – cell-based, second round, Fluo4, HEK293 TRPC4beta/mu-opioid, 1 µM, confirmation (AID 2461;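 active means primary screen active and over 50% activation in each of two duplicate runs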); details: Fluo4 calcium fluorescence, at 1 µM; active compounds read high
[14] = system: TRPC4 (transient receptor potential cation channel C4 beta), mouse; experiment: potentiation of DAMGO EC20 TRPC4 response – cell-based, second round, Fluo-4, HEK293 TRPC4beta/mu-opioid, 1 µM, confirmation (AID 2554;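 active means primary screen hit whose fluorescence ratio, in both repeats, exceeds the weak agonist control mean by 3 SD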); details: DAMGO EC20, Fluo-4 calcium flux, at 1 µM; active compounds read high
[15] = system: TRPC4 beta (transient receptor potential cation channel C4), mouse; experiment: potentiation of DAMGO EC20 TRPC4 response – cell-based, Fluo-4, HEK293 TRPC4beta/mu-opioid, confirmation (AID 2555;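 active means primary screen hit whose calcium fluorescence ratio, in both repeats, exceeds the weak agonist control mean by 3 SD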); details: DAMGO EC20, Fluo-4 calcium flux, at 10 µM; active compounds read high
[16] = biological target: Short transient receptor potential channel 4 (Mus musculus) (UniProt Q9QUQ5); experiment: blockers of DAMGO-evoked TRPC4 calcium flux – cell-based, Fluo4, HEK293 TRPC4beta/mu-opioid, confirmation (AID 2636;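 active means calcium signal cut by more than 3 SD below the full-agonist control yet still positive, in both repeats and the earlier primary screen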); details: at 10 µM; active compounds read high
[17] = biological target: Short transient receptor potential channel 4 (Mus musculus) (UniProt Q9QUQ5); experiment: blockers of DAMGO-evoked TRPC4 calcium flux – cell-based, second round, Fluo4, HEK293 TRPC4beta/mu-opioid, 1 µM, confirmation (AID 2637;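 active means calcium signal ratio cut to more than 3 SD under the fully stimulated control mean yet still positive, in both repeats and the primary screen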); details: at 1 µM; active compounds read high
[18] = biological target: Short transient receptor potential channel 4 (Mus musculus) (UniProt Q9QUQ5); experiment: calcium entry via TRPC4 opening agents – cell-based, HEK293 TRPC4/mu-opioid, Fluo-4 calcium, dose response (AID 434937;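 active means primary screen activator hit with a dose response curve and TRPC4 channel activation at any tested dose; inactive means no activation, no dose response, or not a primary hit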)
[19] = biological target: Short transient receptor potential channel 4 (Mus musculus) (UniProt Q9QUQ5); experiment: potentiation of DAMGO-evoked TRPC4 calcium signal – cell-based, HEK293 TRPC4/mu-opioid, Fluo-4 calcium, EC20 DAMGO, dose response (AID 434941;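 active means earlier screen potentiator hit that boosts the TRPC4 ion channel at some dose, with a dose response; inactive means no potentiation, no dose response, or not a prior hit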;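 further: calcium entry triggered by an EC20 dose of DAMGO at the co-expressed mu-opioid receptor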)
[20] = biological target: Short transient receptor potential channel 4 (Mus musculus) (UniProt Q9QUQ5); experiment: block of DAMGO-driven TRPC4 calcium entry – cell-based, HEK293 TRPC4/mu-opioid, Fluo-4 calcium, dose response (AID 434942;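 active means primary screen inhibitor hit that blocks the TRPC4 channel at some tested dose, yielding a dose curve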)
[21] = biological target: Short transient receptor potential channel 6 (Mus musculus) (UniProt Q61143); experiment: TRPC6 blockade by TRPC4 inhibitor hits – cell-based, HEK293, membrane potential dye, duplicate, selectivity assay for TRPC4 inhibitor project, confirmation (AID 434948;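 active means active in primary screen and both duplicates, each dropping signal beyond three positive-control SD with fluorescence still positive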); details: HEK293 TRPC6, membrane potential dye fluorescence, at 10 µM, stimulated with maximal-effect acetylcholine; active compounds read high
[22] = biological target: Short transient receptor potential channel 6 (Mus musculus) (UniProt Q61143); experiment: TRPC6 opening by TRPC4 activator hits – cell-based, HEK293, membrane potential dye, duplicate, selectivity assay for TRPC4 activator project, confirmation (AID 434950;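 active means membrane potential signal rise above negative control mean plus 3 SD in both duplicates, also active in the earlier TRPC4 screen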); details: HEK293 TRPC6, membrane potential fluorescence, at 10 µM; activation: active compounds read high; outcome: activation
[23] = biological target: Short transient receptor potential channel 6 (Mus musculus) (UniProt Q61143); experiment: positive modulators of mouse TRPC6 channel – HEK293 cells, membrane potential dye, duplicate, selectivity assay for TRPC4 potentiator project, confirmation (AID 434952;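 active means compound raising the membrane signal above positive-control mean plus 3 SD in both repeats, and a primary screen hit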); details: HEK293 TRPC6, membrane potential dye fluorescence, at 10 µM, maximal acetylcholine added after compound; active compounds read high
[24] = biological target: Short transient receptor potential channel 4 (Mus musculus) (UniProt Q9QUQ5); experiment: calcium flux activators in TRPC4/5HT1a cells, counter-screen for TRPC4 activator project, cell-based, second counter screen, HEK293 TRPC4/5HT1a, Fluo-4 (AID 434977;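 active means calcium signal rise above buffer-control mean plus 5 SD in both duplicates, and also a hit in the primary screen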); details: Fluo-4 calcium flux, at 10 µM; active compounds read high
[25] = serotonin-gated TRPC4 signal block – cell-based, second counter screen, HEK293 TRPC4/5HT1a, Fluo-4, counter-screen for TRPC4 inhibitor project, confirmation (AID 434978;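 active means primary screen active whose calcium signal fell more than 3 SD beyond the full-serotonin control mean in both duplicate plates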;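 further: serotonin given first at submaximal then at maximal dose after compound preincubation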); details: Fluo-4 calcium flux, at 10 µM, serotonin added to trigger calcium flux; active compounds read high
[26] = system: TRPC4 (mouse), co-expressed with 5HT1a in HEK293; experiment: enhancement of serotonin-evoked TRPC4 response – cell-based, second counter screen, HEK293 TRPC4/5HT1a, Fluo-4, counter-screen for TRPC4 potentiator project, confirmation (AID 434979;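 active means signal rise over 3 SD above mean of control wells given weak agonist, in both repeats and first screen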); details: Fluo-4 calcium flux, at 10 µM, serotonin added at its EC20 dose; active compounds read high
[27] = nonspecific calcium rise without TRPC4 – cell-based, HEK293 mu-opioid receptor line, counter-screen for TRPC4 activator project, confirmation (AID 449723;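 active means hit in primary screen, with calcium signal over 5 SD above buffer well mean in both duplicates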;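 further: counter screen cells carry the mu-opioid receptor alone and lack TRPC4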); details: HEK293 mu-opioid cells, Fluo-4 calcium fluorescence, at 10 µM; active compounds read high
[28] = nonspecific potentiation of DAMGO calcium response – cell-based, HEK293 mu-opioid receptor line, counter-screen for TRPC4 allosteric potentiator project, confirmation (AID 449724;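 active means calcium signal rise more than 3 SD above the low-dose agonist control mean, in both duplicate plates and the primary screen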); details: HEK293 mu-opioid receptor cells, Fluo-4 calcium flux, at 10 µM, compound added before EC20 DAMGO stimulus; active compounds read high

Short transient receptor potential channel 6 (Mus musculus), sequence (Q61143 whole entry, looked up): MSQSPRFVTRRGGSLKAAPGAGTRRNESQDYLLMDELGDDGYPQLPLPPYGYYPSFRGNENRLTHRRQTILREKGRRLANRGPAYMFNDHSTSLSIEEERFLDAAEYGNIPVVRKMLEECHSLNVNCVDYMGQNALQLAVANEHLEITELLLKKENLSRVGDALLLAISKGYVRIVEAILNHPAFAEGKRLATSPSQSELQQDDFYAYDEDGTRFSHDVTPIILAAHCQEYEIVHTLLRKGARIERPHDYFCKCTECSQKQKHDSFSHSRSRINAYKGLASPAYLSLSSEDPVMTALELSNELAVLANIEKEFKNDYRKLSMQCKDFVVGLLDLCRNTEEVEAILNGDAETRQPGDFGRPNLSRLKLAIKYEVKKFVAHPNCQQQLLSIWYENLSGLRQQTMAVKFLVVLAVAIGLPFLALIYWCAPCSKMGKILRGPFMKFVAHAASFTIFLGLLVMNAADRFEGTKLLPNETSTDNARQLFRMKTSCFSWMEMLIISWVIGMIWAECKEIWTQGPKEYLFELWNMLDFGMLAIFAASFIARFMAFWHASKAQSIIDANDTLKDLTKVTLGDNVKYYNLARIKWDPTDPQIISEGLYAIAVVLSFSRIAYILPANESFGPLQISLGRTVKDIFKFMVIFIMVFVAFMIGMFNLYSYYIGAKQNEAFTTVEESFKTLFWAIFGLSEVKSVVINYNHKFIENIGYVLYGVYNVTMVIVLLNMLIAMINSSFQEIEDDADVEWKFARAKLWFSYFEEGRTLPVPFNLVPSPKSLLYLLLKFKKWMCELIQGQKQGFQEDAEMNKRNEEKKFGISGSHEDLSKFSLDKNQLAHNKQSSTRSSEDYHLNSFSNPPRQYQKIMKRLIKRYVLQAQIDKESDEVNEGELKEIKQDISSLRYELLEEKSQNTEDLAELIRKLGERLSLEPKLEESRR
Short transient receptor potential channel 4 (Mus musculus), sequence (Q9QUQ5 whole entry, looked up): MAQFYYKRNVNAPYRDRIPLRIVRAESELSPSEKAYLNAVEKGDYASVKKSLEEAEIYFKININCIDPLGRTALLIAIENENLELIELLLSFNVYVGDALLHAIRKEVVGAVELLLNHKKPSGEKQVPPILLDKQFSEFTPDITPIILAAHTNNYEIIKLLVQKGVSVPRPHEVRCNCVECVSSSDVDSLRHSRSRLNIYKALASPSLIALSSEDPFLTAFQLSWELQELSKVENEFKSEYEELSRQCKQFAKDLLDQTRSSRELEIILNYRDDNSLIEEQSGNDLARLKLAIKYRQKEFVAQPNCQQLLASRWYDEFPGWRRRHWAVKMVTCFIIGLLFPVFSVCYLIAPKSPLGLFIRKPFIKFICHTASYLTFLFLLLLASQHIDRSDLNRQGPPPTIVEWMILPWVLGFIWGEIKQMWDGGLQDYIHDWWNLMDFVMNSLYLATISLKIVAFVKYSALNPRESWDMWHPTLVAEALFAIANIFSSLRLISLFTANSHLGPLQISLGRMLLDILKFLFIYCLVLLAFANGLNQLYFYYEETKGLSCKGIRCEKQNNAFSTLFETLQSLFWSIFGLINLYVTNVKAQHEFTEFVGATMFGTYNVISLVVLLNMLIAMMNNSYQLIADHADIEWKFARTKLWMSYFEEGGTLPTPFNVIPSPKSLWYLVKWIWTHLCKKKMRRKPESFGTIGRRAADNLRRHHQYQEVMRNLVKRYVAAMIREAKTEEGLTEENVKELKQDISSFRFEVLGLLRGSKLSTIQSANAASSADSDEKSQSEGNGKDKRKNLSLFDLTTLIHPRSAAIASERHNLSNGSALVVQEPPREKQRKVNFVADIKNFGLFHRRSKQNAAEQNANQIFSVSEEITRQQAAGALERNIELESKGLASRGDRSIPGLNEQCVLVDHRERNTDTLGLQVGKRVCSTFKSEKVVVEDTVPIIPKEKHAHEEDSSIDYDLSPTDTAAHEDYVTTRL
Inward rectifier potassium channel 2 (Mus musculus), sequence (P35561 whole entry, looked up): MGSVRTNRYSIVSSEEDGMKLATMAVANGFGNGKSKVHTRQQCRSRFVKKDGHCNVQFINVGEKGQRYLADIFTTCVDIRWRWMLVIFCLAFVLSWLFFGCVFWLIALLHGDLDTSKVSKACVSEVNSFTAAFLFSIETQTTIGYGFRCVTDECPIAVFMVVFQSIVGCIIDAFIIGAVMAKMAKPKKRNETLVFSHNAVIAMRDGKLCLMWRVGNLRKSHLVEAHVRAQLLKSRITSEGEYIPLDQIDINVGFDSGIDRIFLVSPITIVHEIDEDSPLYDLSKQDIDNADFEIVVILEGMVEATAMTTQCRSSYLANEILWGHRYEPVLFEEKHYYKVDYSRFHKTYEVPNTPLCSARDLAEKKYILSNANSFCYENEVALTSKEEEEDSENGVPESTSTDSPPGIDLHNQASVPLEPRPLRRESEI
Potassium voltage-gated channel subfamily KQT member 1 (Homo sapiens), sequence (P51787 whole entry, looked up): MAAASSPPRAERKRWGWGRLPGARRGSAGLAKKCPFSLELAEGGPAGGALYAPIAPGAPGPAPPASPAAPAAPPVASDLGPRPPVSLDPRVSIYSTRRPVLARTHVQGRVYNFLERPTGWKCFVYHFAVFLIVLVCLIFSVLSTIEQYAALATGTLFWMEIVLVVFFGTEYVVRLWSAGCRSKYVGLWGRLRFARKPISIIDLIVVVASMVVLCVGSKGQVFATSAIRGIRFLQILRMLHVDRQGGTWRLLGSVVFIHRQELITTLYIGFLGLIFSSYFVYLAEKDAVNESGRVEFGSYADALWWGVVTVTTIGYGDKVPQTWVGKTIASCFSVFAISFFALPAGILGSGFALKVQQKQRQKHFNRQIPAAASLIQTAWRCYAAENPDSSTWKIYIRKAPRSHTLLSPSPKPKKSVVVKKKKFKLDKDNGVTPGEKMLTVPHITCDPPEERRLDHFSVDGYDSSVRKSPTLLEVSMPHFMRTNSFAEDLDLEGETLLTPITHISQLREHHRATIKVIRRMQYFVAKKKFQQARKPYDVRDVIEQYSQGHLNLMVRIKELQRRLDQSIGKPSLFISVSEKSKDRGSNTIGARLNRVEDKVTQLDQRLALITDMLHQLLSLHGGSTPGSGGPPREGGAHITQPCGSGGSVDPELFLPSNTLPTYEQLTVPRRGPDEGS

CCC1(C)Cc2c(sc3[nH]c(=S)n(Cc4ccccc4)c(=O)c23)CO1 (stereo unspecified)
inactive: outcome [1] | activity increase over 3SD of controls [3] -13% | activation over 3SD threshold [4] -16.6% | outcome [7]
active: FluxOR signal as % of negative control (100 = no effect) [2] 527% | potentiation, less the hit threshold [5] 66% | activity over 3SD threshold [6] 10.5% | activation [8] 294% | potentiation [9] 190% | potentiation [10] 388% | current potentiation [11] 15.1%

O=C(NNC1=C(C(=O)C(F)(F)F)CCC1)c1ccncc1
inactive: outcome [1] | outcome [2] | activity increase over 3SD of controls [3] -5.7% | activation over 3SD threshold [4] -11.4% | activity over 3SD threshold [6] -36.3% | outcome [7]
active: potentiation, less the hit threshold [5] 1.3%

CC(NC(=O)Nc1cccc([N+](=O)[O-])c1)c1ccc2c(c1)OCO2 (stereo unspecified)
inactive: outcome [1] | outcome [2] | activity over 3SD threshold [6] -29.4% | outcome [7]
active: activity increase over 3SD of controls [3] 19.3% | activation over 3SD threshold [4] 80% | potentiation, less the hit threshold [5] 30.7%

Cc1ccc(-n2nc3c(c2NC(=O)CCC2CCCCC2)CS(=O)C3)cc1 (stereo unspecified)
inactive: outcome [1] | outcome [2] | activity over 3SD threshold [6] -35.2% | outcome [7]
active: activity increase over 3SD of controls [3] 7.4% | activation over 3SD threshold [4] 30.1% | potentiation, less the hit threshold [5] 27.6%

Cc1ccc(CNC(=O)CCC2CCCN(Cc3cc4ccccc4o3)C2)o1 (stereo unspecified)
inactive: outcome [12] | outcome [13] | outcome [14] | outcome [15] | outcome [16] | outcome [17] | outcome [18] | outcome [19] | outcome [20] | outcome [21] | outcome [22] | outcome [23] | outcome [24] | outcome [25] | outcome [26] | outcome [27] | outcome [28]

O=C(Nc1nnc2n1CCS2)c1ccc(Br)o1
inactive: outcome [12] | outcome [13] | outcome [14] | outcome [16] | outcome [17] | outcome [18] | outcome [19] | outcome [20] | outcome [21] | outcome [22] | outcome [23] | outcome [24] | outcome [25] | outcome [27] | outcome [28]
active: potentiation [15] 80% | potentiation [26] 56.3%
